High-throughput results as filed in PubChem BioAssay.
FBA Mtb inh: Mtb FBA enzyme inhibitors, primary screen, biochemical, fluorescence, strain H37Rv; 2.3% of 360,000 active; AID 588726, 2011; purified M. tuberculosis FBA, fluorescence read-out; inhibition, % at 1 µM; Fructose-bisphosphate aldolase (Mycobacterium tuberculosis (strain ATCC 25618 / H37Rv)), …; in the data active means inhibition above about 27%
Target sequence (P9WQA3 whole entry, looked up): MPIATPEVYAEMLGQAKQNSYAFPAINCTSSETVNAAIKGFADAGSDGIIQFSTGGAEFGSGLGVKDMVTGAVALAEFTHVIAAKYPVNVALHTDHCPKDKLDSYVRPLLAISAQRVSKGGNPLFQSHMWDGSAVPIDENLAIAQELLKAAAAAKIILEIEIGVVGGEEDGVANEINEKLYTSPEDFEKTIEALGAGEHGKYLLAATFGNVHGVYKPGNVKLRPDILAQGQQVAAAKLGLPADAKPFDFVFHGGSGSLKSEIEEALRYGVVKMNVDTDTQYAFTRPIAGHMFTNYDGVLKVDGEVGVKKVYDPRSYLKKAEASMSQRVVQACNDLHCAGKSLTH
CCHFV vOTU inh: CCHFV vOTU protease inhibitors, primary screen, biochemical, Pep-AMC substrate, fluorescence; Crimean-Congo hemorrhagic fever virus L polyprotein viral ovarian tumor (vOTU) protease …; 0.55% of 370,000 active; inhibition, % at 11.5 µM
GDH-TPI inh: GDH-TPI coupling enzyme inhibitors, primary screen, artefact control for M. tuberculosis FBA inhibitor project, biochemical, absorbance, full deck; GDH-TPI coupled enzyme counterscreen, NADH absorbance; inhibition, % at 4.8 µM; 1.2% of 360,000 active; AID 588335, 2011
Vc quorum ag: inducers of Vibrio cholerae quorum light production without autoinducers, primary screen, BH1578 luxS cqsA deficient, single point | V. cholerae BH1578 lux reporter, luminescence, 6 h | activation, % at 18.7 µM | 0.16% of 350,000 active; in the data active means activation mostly above about 9.7%, no sharp cut-off
Of the large screens only hits and unclear results are named; the others gave an inactive call. Sampled rows, rich in hits. Any-hit rate of the full collection: about 3.9%. Unless noted, no stated cut-off is given here; in the data, active means inhibition above about 30%; inactive means the rest.

CCOC(=O)c1sc2nc(CC(=O)OC)nc(NCCN(CC)CC)c2c1C	FBA Mtb inh 132
Nc1c(C(=O)NCCN2CCOCC2)c2nc3ccccc3nc2n1-c1ccc2c(c1)OCO2	none
CCCC(=O)Nc1cccc(NC(=O)CN2CCN(c3ccccc3OC)CC2)c1	none
c1ccc2c(c1)Cn1nnnc1-2	FBA Mtb inh 135 (no result: CCHFV vOTU inh)
CC(O)CNc1ccc(-c2n[nH]c(=O)c3ccccc23)cc1[N+](=O)[O-] (centres undefined)	none
COc1cccc(Oc2c(C)oc3c(CN4CCCCC4)c(O)ccc3c2=O)c1	FBA Mtb inh 179
O=C(OCC(=O)N1CCN(C(=O)COC(=O)c2ccccc2NCCO)CC1)c1ccccc1NCCO	FBA Mtb inh 161.7
CCOc1ccc2c(C)c(C)c(=O)oc2c1OCC	none
O=C(c1ccc(F)cc1)C1CCN(C(=O)Nc2ccc(F)cc2F)CC1	none
COc1cccc(CN(C(=O)COc2ccccc2[N+](=O)[O-])C2CCS(=O)(=O)C2)c1 (centres undefined)	none (no result: CCHFV vOTU inh)
CC(=O)Nc1c(S(=O)(=O)c2ccccc2)c2nc3ccccc3nc2n1Cc1ccccc1	FBA Mtb inh 147.9
CC(=O)N1N=C(c2ccc(C)o2)CC1c1ccc(F)cc1 (centres undefined)	GDH-TPI inh 71
COCCN(CC1CCCN(C2Cc3ccccc3C2)C1)C(=O)CCC(F)(F)F (centres undefined)	none
Cc1[nH]n(-c2ccc([N+](=O)[O-])cc2)c(=O)c1C=NCCN1CCN(C(=O)c2cccc(F)c2)CC1	GDH-TPI inh 34
COc1ccc(C(=O)Nc2cccc(/C=C(\CCC(=O)O)c3nc4ccccc4s3)c2)cc1	GDH-TPI inh 32
CCSc1nnc(NC(=O)c2ccco2)s1	none
Cc1cc(OCC(=O)NC(C)c2ccccc2)ccc1[N+](=O)[O-] (centres undefined)	none
O=S(=O)(NCc1ccccc1)c1ccc(Cl)cc1	none
N#Cc1c(-c2ccc3c(c2)OCO3)csc1N	none
COc1ccc(C(=O)/C=C/c2ccc(O)cc2)cc1	GDH-TPI inh 31
CCC(=O)OCc1cc(=O)oc2ccc3ccccc3c12	FBA Mtb inh 170.0
Clc1ccc(-c2nc3ncccn3c2Cl)cc1	FBA Mtb inh active (no result: CCHFV vOTU inh)
O=C(NCCN1CCOCC1)c1c(O)nc2ccccn2c1=O	none
Cc1ccc(C(=O)N/C(=C\c2ccc(-c3ccc(Br)cc3)o2)C(=O)NCCCN(C)C)cc1	none
Cc1ccc2c(C)c3ccc4ccccc4c3c[n+]2c1	FBA Mtb inh active (no result: Vc quorum ag)
CC(O)CNc1cc(N)c([N+](=O)[O-])cc1[N+](=O)[O-] (centres undefined)	GDH-TPI inh 42.9
N#CC1=C(N)C(C#N)(C#N)C(c2cccnc2)C2CC(c3ccccc3)CC=C12 (centres undefined)	Vc quorum ag 25 (no result: CCHFV vOTU inh)
O=C(O)CN1C(=O)/C(=C\c2cc(Br)ccc2OCc2ccc(Cl)cc2)SC1=S	none
Cc1[nH]c2ccccc2c1C(=O)CN1CCC(C(N)=O)(N2CCCCC2)CC1	none
COc1ccc(-c2nc3ccccc3[nH]2)cc1	none
O=C(CN(C(=O)c1csnn1)c1cccc(F)c1)NC1CCCC1	none
COCCNC(=O)c1c(N)n(-c2ccccc2)c2nc3ccccc3nc12	FBA Mtb inh 148.4
Cc1cc(-c2nc3ncccc3o2)ccc1NC(=O)CC(C)C	FBA Mtb inh active (no result: Vc quorum ag)
O=C(N/N=C/c1ccoc1)c1cccc([N+](=O)[O-])c1	none
COc1ccc(CNS(=O)(=O)c2cc(Cl)ccc2N2CC[C@@H](O)C2)cc1	none (no result: FBA Mtb inh, GDH-TPI inh, Vc quorum ag)
Cc1cc(C)c2c(n1)nn1c(NCCOCCO)cc(C)nc21	FBA Mtb inh active
Cc1[nH]c2ccccc2c1/C=N/NC(=O)CNC(=O)c1ccc2c(c1)OCCO2	GDH-TPI inh 32
O=c1c2ccccc2oc2ccccc12	none
N#Cc1cc2c(=O)n3ccccc3nc2n(Cc2cccnc2)c1=O	FBA Mtb inh active
CCNS(=O)(=O)c1ccc(NC(=O)c2ccc(Cn3cc([N+](=O)[O-])cn3)o2)cc1	none
O=C(CCN1C(=O)S/C(=C/c2ccccc2)C1=O)Nc1ccc(O)c(C(=O)O)c1	GDH-TPI inh 42
CCC(C)NC(=O)Cc1c(C)c2cc3c(cc2oc1=O)OC(C)(C)CC3 (centres undefined)	FBA Mtb inh 189.1
CCCCc1cc(=O)oc2c(CN3CCN(C)CC3)c(O)ccc12	FBA Mtb inh active
COc1cc(C(=O)Nc2cc(-c3cn4cccnc4n3)ccc2C)cc(OC)c1OC	FBA Mtb inh active
CCOc1ccc(Cn2c3ccc(OC)cc3c3nc4ccccc4nc32)cc1	none
Cc1ccc(S(=O)(=O)N(CC(=O)NCc2ccccn2)c2ccc(Cl)cc2)cc1	none
Cc1cc(-c2ccccc2)[nH]c(=O)c1S(=O)(=O)c1ccc(Cl)cc1	none
Cc1ccccc1Cc1c(C)nc2c(C(=O)NCc3ccco3)cnn2c1C	FBA Mtb inh 48 (no result: CCHFV vOTU inh)
Cc1ccc(-c2c(C#N)c(N)n(-c3ccccc3)c(=O)c2C#N)cc1	GDH-TPI inh 40.3
Cc1cc(C(=O)N/N=C/c2c(C)[nH]c3ccccc23)n[nH]1	GDH-TPI inh 56
CCc1nn2c(NCCCO)cc(C)nc2c1-c1ccc(F)cc1	none
CC(=O)NC(CC(=O)Nc1ccc(S(=O)(=O)Nc2nccs2)cc1)c1ccccc1 (centres undefined)	none
CC(C)c1ccc(C(=O)Nc2nnc(S(=O)(=O)N3CCCCC3)s2)cc1	none
Cc1c(CCC(=O)NC2CC2)c(=O)oc2cc(O)ccc12	FBA Mtb inh active
Cc1nn(-c2ccccc2)c2nc(N)c(C(N)=O)cc12	FBA Mtb inh 71
Cc1ccc2cc(C#N)c(NCCNC(=S)NCCCN(C)C)nc2c1C	none
O=C(N/N=C/c1cc(Br)c(O)c(Br)c1)c1cccnc1	GDH-TPI inh 31
OCc1cc(C(O)CNCCCCCCOCCCCc2ccccc2)ccc1O (centres undefined)	FBA Mtb inh 27.5
Cc1nonc1NC(=O)CSc1nc2c(C)cccc2cc1C#N	none
Cc1ccccc1-n1c(N)c(C(=O)Nc2ccc(F)cc2)sc1=S	none
CC1CCCC(C)N1NC(=O)Cc1ccccc1 (centres undefined)	none
CCOc1cc(/C=N/N=C2/NC(=O)C(CC(=O)O)S2)ccc1OCc1ccc(Cl)cc1 (centres undefined)	GDH-TPI inh 31.9
CCOC(=O)c1ccc(N2C(=O)C(O)=C(C(C)=O)C2c2ccc([N+](=O)[O-])cc2)cc1 (centres undefined)	GDH-TPI inh 31.8
CCn1cc(S(=O)(=O)Nc2nc3ccc(OC)cc3s2)cn1	none
CCN(CC)S(=O)(=O)c1ccc(/C=C/C(=O)OCC(=O)NCc2ccco2)cc1	none
N#CCc1ccc(NC(=O)/C=C/c2ccc([N+](=O)[O-])o2)cc1	GDH-TPI inh 34.1 (no result: CCHFV vOTU inh)
O=C(Nc1ccc(OC(F)F)cc1)c1cc(S(=O)(=O)N2CCCCC2)ccc1N1CCOCC1	none
COc1ccccc1OCCN1C(=O)S/C(=C\c2ccco2)C1=O	GDH-TPI inh 34.3
S=C1Cc2ccccc2N1	CCHFV vOTU inh 100
O=C(NC(CO)(CO)CO)c1coc(=O)c(Br)c1	GDH-TPI inh 44.4
Cc1nc(NC(=O)/C=C/c2ccc(F)cc2)sc1C(=O)N(C)C	GDH-TPI inh 33.9
CCCOc1ccc2cc(-c3ccccn3)c(=O)oc2c1	FBA Mtb inh active
